Measured values reported in PubChem BioAssay (NCI).
Compounds without any hit were thinned out: in the full panel of roughly 83,000, 20% have a hit.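 Plates (96-well) were seeded with cells, treated with compound at one concentration, and incubated for 48 hours before percent growth was determined.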 Active and inactive are the calls of the source. How the source made its calls: active means growth percent below 10; inactive means the rest.

Columns and labels:
Experiment in all cases: NCI-60 one-dose screen, 48 h (100 = growth as untreated, 0 = no growth, -100 = all killed)
Settings in all cases: 10 µM
[1] = tested on: NCI-H23 lung
[2] = tested on: NCI-H226 lung
[3] = tested on: NCI-H322M lung
[4] = tested on: HOP-62 NSCLC
[5] = tested on: NCI-H460 lung
[6] = tested on: HOP-92 NSCLC
[7] = tested on: NCI-H522 lung
[8] = tested on: A549/ATCC NSCLC
[9] = tested on: 786-0 renal
[10] = tested on: COLO 205 colon
[11] = tested on: DU-145 prostate
[12] = tested on: K-562 leukemia
[13] = tested on: MALME-3M melanoma
[14] = tested on: MDA-MB-231 breast
[15] = tested on: SF-268 CNS
[16] = tested on: SF-295 CNS
[17] = tested on: SF-539 CNS
[18] = tested on: UACC-257 melanoma
[19] = tested on: M14 melanoma
[20] = tested on: RXF 393 renal

Measured: growth

CC1(c2ccccc2)NC(=O)N(CC(=O)Nc2ccc(C(=O)/C=C/c3ccccc3)cc2)C1=O (stereo unspecified)
inactive: [1] 65.5% | [2] 45.7% | [3] 90.2% | [4] 85.9% | [5] 69.4% | [6] 50.7% | [7] 71.4% | [8] 44.3% | [9] 42.6% | [10] 76.4% | [11] 62.1% | [12] 22.4% | [13] 77.6% | [14] 67.7% | [15] 52.2% | [16] 50.9% | [17] 43.3% | [18] 63.5% | [19] 48.2%

COc1cc(/C=C/C(=O)c2ccc(NC(=O)CSc3nnc(-c4c[nH]c5ccccc45)n3-c3ccccc3)cc2)cc(OC)c1OC
inactive: [1] 47.7% | [2] 69.9% | [3] 90.5% | [4] 101% | [5] 91.2% | [6] 105% | [7] 90.5% | [8] 106% | [9] 96.1% | [10] 102% | [11] 79.6% | [12] 28.6% | [13] 95.2% | [14] 64.2% | [15] 85.4% | [16] 74.3% | [17] 60.8% | [18] 106% | [19] 81.1%

COc1ccc(C(=O)CSc2nnc(-c3c[nH]c4ccccc34)n2-c2ccccc2)cc1
inactive: [1] 56.5% | [3] 58.3% | [5] 65.5% | [7] 45.7% | [8] 74% | [9] 45.2% | [10] 84.8% | [11] 68.9% | [12] 58.2% | [14] 32.5% | [15] 41% | [16] 36.2% | [17] 28.5% | [18] 59.5% | [19] 75.7%
active: [2] 0.0587% | [4] 8.82% | [6] 7.9% | [13] -16.2%

COc1cc2c3c(n(CCCNCCO)c(=O)c2cc1OC)-c1nc2c(cc1C3=O)OCO2
inactive: [3] 16.8% | [8] 35.6% | [12] 10.7% | [13] 46.7% | [15] 19.1% | [18] 80.2% | [19] 23.7%
active: [1] -45% | [2] -88.5% | [4] 0.0851% | [5] -43.9% | [6] 7.23% | [7] 2.99% | [9] -25.9% | [10] 2.13% | [11] 6.05% | [14] 1.28% | [16] -8.95% | [17] -57.1%

Nc1cc(-c2cccc(C(=O)NCc3ccc4c(c3)OCO4)c2)ccn1
inactive: [1] 88% | [2] 87.3% | [3] 111% | [4] 93.6% | [5] 111% | [6] 89.4% | [7] 84.4% | [8] 99.2% | [9] 96.7% | [10] 131% | [11] 101% | [12] 74.4% | [13] 99.3% | [14] 102% | [15] 91.5% | [16] 90.7% | [17] 93% | [18] 106% | [19] 108%

COC(=O)c1c(C(=O)OC)c2n(c1C)[C@@H]([C@@H](C)[C@H]1CC[C@H]3[C@@H]4CCC5=CC(=O)CC[C@]5(C)[C@H]4CC[C@]13C)SC2
inactive: [1] 25% | [2] 15.7% | [3] 72.8% | [4] 64.1% | [5] 25.1% | [6] 26.3% | [7] 23.1% | [8] 37.1% | [9] 73.4% | [10] 16% | [11] 57.8% | [12] 15.7% | [13] 62.5% | [14] 56.7% | [15] 56.4% | [16] 24.7% | [17] 59% | [18] 19.5% | [19] 25.2%

COc1ccc(-c2cc(C(=O)N=Nc3c(O)[nH]c4ccc(Br)cc34)c3ccccc3n2)cc1
active: [1] 5.57% | [5] 5.22% | [14] -68.2%
inactive: [2] 50.6% | [3] 70% | [4] 91.6% | [6] 71.4% | [7] 57.7% | [8] 61.1% | [9] 80.1% | [10] 53.2% | [11] 19.9% | [12] 10.2% | [13] 45.9% | [15] 64.4% | [16] 35.3% | [17] 31.7% | [18] 102% | [19] 42.6%

O=C(O)CCCCCCCCCCN1C(=O)/C(=C/c2cnc(-c3ccccc3)s2)SC1=S
inactive: [1] 55.9% | [2] 103% | [3] 80.6% | [4] 115% | [5] 29.6% | [6] 52.1% | [7] 38.2% | [8] 46.1% | [9] 79.3% | [10] 141% | [11] 80.4% | [12] 23.6% | [13] 103% | [14] 100% | [20] 116% | [15] 112% | [16] 83.3% | [17] 110% | [18] 101% | [19] 101%

O=c1oc2ccccc2cc1-c1csc(N=Nc2c(O)[nH]c3ccc(Br)cc23)n1
active: [6] -7.7%
inactive: [1] 61.5% | [2] 58.4% | [3] 92.9% | [4] 40.2% | [5] 106% | [7] 67.4% | [8] 100% | [9] 12.5% | [10] 127% | [11] 94.2% | [12] 103% | [13] 56.3% | [14] 56.5% | [15] 51.2% | [16] 39.5% | [17] 35.6% | [18] 105% | [19] 97.5%

CC(=O)NNc1ccc2nnc(-c3ccc(Br)cc3)n2n1
inactive: [1] 91.5% | [2] 87.8% | [3] 107% | [4] 82.5% | [5] 106% | [6] 103% | [7] 85.3% | [8] 95.9% | [9] 86.3% | [10] 109% | [11] 103% | [12] 95.5% | [13] 107% | [14] 94% | [20] 68.5% | [15] 102% | [16] 96.1% | [17] 90.2% | [18] 105% | [19] 98.2%

COC1=C[C@]23CCC(=O)N2CCc2cc4c(cc2[C@@H]3[C@@H]1OC(=O)CCCC(C)C)OCO4
inactive: [1] 53.2% | [2] 23.3% | [3] 108% | [4] 70.5% | [5] 17.4% | [6] 95.6% | [8] 49.9% | [9] 80.5% | [10] 68% | [11] 84.2% | [12] 17.6% | [14] 98.5% | [15] 133% | [16] 69.9% | [17] 11.3% | [18] 78.9% | [19] 57.1%
active: [7] -2.41% | [13] 4.86%

CC(C)c1ccc(C(=O)Nc2sc3c(c2C(N)=O)CCC(=O)C3=O)cc1
inactive: [1] 81.3% | [2] 86.6% | [3] 104% | [4] 102% | [5] 97.5% | [6] 127% | [7] 84% | [8] 99.4% | [9] 113% | [10] 104% | [11] 103% | [12] 77.4% | [13] 103% | [14] 93.3% | [15] 103% | [16] 104% | [17] 93.9% | [18] 93.8% | [19] 96.3%

COc1cccc2nc(Nc3cccc(NC(=O)c4ccc(CN5CCCN(C)CC5)c(C(F)(F)F)c4)c3)ccc12
active: [1] -97.9% | [2] -70.5% | [3] -100% | [4] -74.7% | [5] -83.6% | [6] -83.5% | [7] -67.5% | [8] -75.6% | [9] -84.9% | [10] -56.9% | [11] -83.4% | [12] 5.93% | [13] -96.3% | [14] -99.1% | [15] -50.3% | [16] -97.7% | [17] -100% | [18] -86% | [19] -90.5%

O=C(CNc1nc(-c2ccccc2)cs1)Nc1cccc([N+](=O)[O-])c1
active: [1] -92.5% | [2] -42.5% | [3] -71.4% | [4] -76.2% | [5] 4.92% | [6] -49.2% | [7] -83.2% | [8] -72.7% | [9] -85.1% | [10] -64.1% | [11] -98.6% | [12] 8.88% | [13] -90.5% | [14] -88.7% | [15] -57.7% | [16] -94.2% | [17] -100% | [18] -71.5% | [19] -87.6%

CC(=O)Oc1ccccc1C(=O)Oc1ccc(C(=O)/C=C/c2ccncc2)cc1
active: [17] -35.6%
inactive: [1] 36.9% | [2] 62.8% | [3] 66.5% | [4] 83.4% | [5] 35.6% | [6] 94.1% | [7] 59.1% | [8] 81% | [9] 53.2% | [10] 40.4% | [11] 46.2% | [12] 11.6% | [13] 86.2% | [14] 40.8% | [15] 75% | [16] 59.1% | [18] 94.9% | [19] 47.6%

COc1ccc2ncc(C#Cc3cncc(C(=O)Nc4ccc(CN5CCN(C)CC5)c(C(F)(F)F)c4)c3)n2n1
active: [1] -80.9% | [2] -68.4% | [3] -98% | [4] -61% | [5] -75.3% | [6] -72% | [7] -65.5% | [8] -51.7% | [9] -55.7% | [10] -63.8% | [11] -100% | [12] -9.3% | [13] -93.6% | [14] -95.8% | [15] -64.5% | [16] -97.5% | [17] -100% | [18] -62.2% | [19] -80.2%
